Several values for one entry are separate records, joined by “and”; a condition that tells them apart may be missing. Equal values may be shown once. Records with an inconclusive call do not appear. Activity calls are given as the source filed them. Unless noted, the call rests on the fitted dose curve; in most records, active means well fitted curve in the direction sought with a large enough effect; inconclusive means small, poorly fitted or top-dose-only effect, or another doubt; inactive means no such curve, though single readings can be large; an effect the other way counts as inactive or inconclusive.
Legend:
Tov-21-G = assay: Primary qHTS to identify gynecologic anti-cancer compounds using libraries of approved drugs and bioactive compounds (AID 1345084); conditions: Gynecologic cancer cell panel viability, ATPlite luminescence, 48 h; series mostly up to 57.5 µM; further: nearly all actives have a fitted effect of over 55% in size; further: potency means the concentration at half of the fitted maximal effect
Procedure, shortened: (§1)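 Five-concentration response, 48 h; readout is ATP-driven luciferase luminescence.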

Tov112D = assay: as above; conditions: Gynecologic cancer cell panel viability, ATPlite luminescence, 48 h; series mostly up to 57.5 µM
Procedure, shortened: as §1

[1] = Drug repurposing screens with cells derived from glioblastoma tumor samples (AID 1345199); conditions: GBM patient neurospheres viability, ATP luminescence, 48 h; further: nearly all actives have a fitted effect of over 40% in size; further: potency means the concentration at half of the fitted maximal effect; on activity, negative = cell killing: on the % scale 0 is the no-effect control and ±100 the full control effect
Procedure, shortened: (§2)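 Primary testing used CD133+ neurospheres from four GBM patients, seven concentrations, 48 h exposure and ATP-based viability; confirmation added three slower-growing patient lines.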

astro = assay: as above; conditions: viability, ATP luminescence, 48 h; series mostly up to 45.9 µM
Procedure, shortened: as §2

[2] = target: Nuclear receptor subfamily 1 group I member 2 (Rattus norvegicus) (UniProt Q9R1A7); assay: qHTS assay for small molecule activators of the rat pregnane X receptor (rPXR) signaling pathway (AID 651751; call rule not given here; further: 0% is about no effect); conditions: rPXR reporter cells, luciferase (One-Glo), 24 h
[3] = qHTS assay to identify inhibitors of the type 1 interferon - major histocompatibility complex class I in skeletal muscle: Counter screen cell viability and HiBit confirmation (AID 1347412); conditions: iHSKM muscle cells + IFN-b, HiBiT or CellTiter-Glo, 24 h; Potency: HiBiT; Viability, at 45.9 µM (top of the series); further: on the % scale 0 is the no-effect control and ±100 the full control effect; nearly all actives have a fitted effect of over 60% in size
Procedure, shortened: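 CRISPR HLA-B*08:01-HiBit immortalized human myoblasts (C25cl48) stimulated with 4 ng/ml IFN-beta and compounds (12-point 1:3, top 46 uM final) for 24 h at 37 C. Duplicate plates read by HiBit lytic luminescence or CellTiter Glo ATP.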

[4] = qHTS assay for small molecule activators of the human pregnane X receptor (PXR) signaling pathway (AID 720659; call rule not given here; further: 0% is about no effect)
[5] = at 91.6 µM (top of the series), tumour line B
[6] = at 91.6 µM (top of the series), tumour line D
[7] = at 99.2 µM (top of the series), tumour line C
[8] = at 45.9 µM (top of the series), tumour line B
[9] = at 45.9 µM (top of the series), tumour line D
[10] = at 46.1 µM (top of the series), tumour line C

Nuclear receptor subfamily 1 group I member 2 (Rattus norvegicus), sequence (Q9R1A7 whole entry, looked up): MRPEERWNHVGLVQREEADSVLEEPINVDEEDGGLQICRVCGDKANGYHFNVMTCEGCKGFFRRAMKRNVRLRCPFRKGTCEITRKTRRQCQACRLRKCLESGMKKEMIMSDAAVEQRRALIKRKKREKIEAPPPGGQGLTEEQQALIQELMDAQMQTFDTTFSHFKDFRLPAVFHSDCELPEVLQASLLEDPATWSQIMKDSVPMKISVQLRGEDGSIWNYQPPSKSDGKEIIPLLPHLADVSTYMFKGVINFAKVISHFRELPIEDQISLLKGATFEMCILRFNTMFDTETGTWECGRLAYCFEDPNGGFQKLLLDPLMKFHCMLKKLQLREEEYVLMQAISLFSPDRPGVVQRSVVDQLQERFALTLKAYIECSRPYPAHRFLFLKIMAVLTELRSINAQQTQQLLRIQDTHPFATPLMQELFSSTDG

COC(=O)c1c(Cl)c(Cl)c(C(=O)OC)c(Cl)c1Cl
inactive: Potency (Tov-21-G) | Potency (Tov112D) | activity, negative = cell killing [1, 5] -13.9% | activity, negative = cell killing [1, 6] -16.3% | activity, negative = cell killing [1, 7] -5.72% | Potency (astro) | max response [2] 2.2%

O=C1CC2(CCCC2)CC(=O)N1CCNCC1COc2ccccc2O1 (configuration not stated)
inactive: Potency (Tov-21-G) | Potency (Tov112D) | Potency (astro)

CO[C@@H]1[C@@H](OC)[C@H](C)[C@@](O)(CC(=O)O)O[C@H]1[C@H](C)[C@H]1O[C@@]2(CC[C@@](C)([C@H]3CC[C@@](C)([C@@H]4O[C@@H]([C@H]5O[C@](C)(O)[C@H](C)C[C@@H]5C)C[C@@H]4OC4C[C@H](OC)[C@@H](OC)[C@H](C)O4)O3)O2)C[C@H](O)[C@H]1C (some centres not stated)
active: Potency (Tov-21-G) 11.2 µM | Potency (Tov112D) 11.2 µM | Potency (astro) 1.58 µM

CC[N+]1(CC)CCC(=C(c2ccccc2)c2ccccc2)C1C (configuration not stated)
inactive: Potency (Tov-21-G) | Potency (Tov112D) | Potency (astro)

c1ccc(C(O[C@H]2CCCN(CCc3ccc4c(c3)OCO4)C2)c2ccccc2)cc1
inactive: Potency (Tov-21-G) | Potency (Tov112D) | activity, negative = cell killing [1, 8] -23.2% | Potency (astro)
active: Potency ([1]; tumour line A) 11.2 µM

COC(=O)C1=C(C)NC(COC(N)=O)=C(C(=O)OC(C)C)C1c1cccc(Cl)c1Cl (configuration not stated)
inactive: Potency (Tov-21-G) | Potency (Tov112D) | activity, negative = cell killing [1, 8] 0.976% | Potency [3]
active: Potency ([1]; tumour line A) 8.91 µM | Potency ([1]; tumour line D) 12.6 µM

Oc1ccccc1
inactive: Potency (Tov-21-G) | Potency (Tov112D) | activity, negative = cell killing [1, 8] 8.9% | activity, negative = cell killing [1, 9] -14.6% | activity, negative = cell killing [1, 10] -15.8% | Potency (astro) | max response [2] -2.24% and -1.02% and -2.45% | outcome [4]

CN1CCC(N(Cc2cccs2)c2ccccc2)CC1
active: Potency ([1]; tumour line A) 10 µM
inactive: Potency (Tov-21-G) | Potency (Tov112D) | activity, negative = cell killing [1, 8] -22.4% | Potency (astro)

COc1cc(C=O)ccc1O
inactive: Potency (Tov-21-G) | Potency (Tov112D) | activity, negative = cell killing [1, 8] -12.2% | activity, negative = cell killing [1, 9] 2.3% | activity, negative = cell killing [1, 10] -15.5% | Potency (astro) | max response [2] 1.03% and -2.41% | outcome [4]

CC(C(O)c1ccccc1)N(C)CCOC(c1ccccc1)c1ccccc1 (configuration not stated)
inactive: Potency (Tov-21-G) | Potency (Tov112D) | Potency (astro)

C=CC[N+]1([C@H]2C[C@H]3[C@@H]4CC[C@H]5C[C@H](OC(C)=O)[C@@H](N6CCCCC6)C[C@]5(C)[C@H]4CC[C@]3(C)[C@H]2OC(=O)CC)CCCCC1
inactive: Potency (Tov-21-G) | Potency (Tov112D) | Potency (astro)

CCCCCCCCCCCCCC[N+](C)(C)C
active: Potency (Tov-21-G) 5.62 µM | Potency (Tov112D) 14.1 µM | Potency (astro) 10 µM

O=C(O)Cc1ccccc1Oc1ccc(Cl)cc1Cl
inactive: Potency (Tov-21-G) | Potency (Tov112D) | Potency (astro)

COc1cc(NS(=O)(=O)c2ccc(N)cc2)nc(C)n1
inactive: Potency (Tov-21-G) | Potency (Tov112D) | Potency (astro)

O=C(NO)c1ccccc1
inactive: Potency (Tov-21-G) | Potency (Tov112D) | activity, negative = cell killing [1, 5] -25.1% | activity, negative = cell killing [1, 6] -20.6% | activity, negative = cell killing [1, 7] -13.7% | Potency (astro) | max response [2] -1.37% | outcome [4]

CN1[C@@H]2CC[C@H]1CC(NC(=O)n1c(=O)[nH]c3ccccc31)C2 (some centres not stated)
inactive: Potency (Tov-21-G) | Potency (Tov112D) | Potency (astro)

CCOC(=O)c1ccc(NC(=O)CN2CCCCC2)cc1
inactive: Potency (Tov-21-G) | Potency (Tov112D) | Potency (astro)

Cc1cc(C(C)(C)C)c(O)c(C(C)(C)C)c1
inactive: Potency (Tov-21-G) | Potency (Tov112D) | activity, negative = cell killing [1, 10] -15.8% | Potency (astro) | max response [2] -5.78% and 3.32%

O=C(CO)[C@@H](O)[C@H](O)[C@@H](O)CO
inactive: Potency (Tov-21-G) | Potency (Tov112D) | Potency (astro)

CC[N+](CC)(CC)CCOC(=O)C(C1CCCC1)C1CCCC1
inactive: Potency (Tov-21-G) | Potency (Tov112D) | Potency (astro)

CCCCC/C=C\C/C=C\CCCCCCCC(=O)NC(C)c1ccccc1 (configuration not stated)
inactive: Potency (Tov-21-G) | Potency (Tov112D) | Potency (astro)

C=CCOc1cc(Cl)ccc1C(=O)NCCN(CC)CC
inactive: Potency (Tov-21-G) | Potency (Tov112D) | Potency (astro)

Cc1ncc(CO)c(CO)c1O
inactive: Potency (Tov-21-G) | Potency (Tov112D) | activity, negative = cell killing [1, 8] 0.285% | activity, negative = cell killing [1, 9] -6.71% | activity, negative = cell killing [1, 10] 3.74% | Potency (astro) | max response [2] -2.11% | outcome [4]

Cc1ccccc1N1CCN(CCc2nnc3n2CCCC3)CC1
inactive: Potency (Tov-21-G) | Potency (Tov112D) | activity, negative = cell killing [1, 8] -2% | activity, negative = cell killing [1, 10] 19.6% | Potency (astro)

From PubChem BioAssay (NCATS)
